In PubChem BioAssay (EPA / NIEHS) one finds outcome and AC50 data, which are given here for 38 compounds.

A structure can be active in one record and inactive in another. Activity calls are given as the source filed them. The calls were made as follows: active = hit-call score of the fitted dose curve at least 0.9, where 1 is the maximum; inactive = score below 0.9.

The assay deals with CCAAT/enhancer-binding protein beta (Homo sapiens) (UniProt P17676). In words: ATG_C_EBP_CIS: Attagene CIS-FACTORIAL HepG2 Assay for human CCAAT/Enhancer Binding Protein (C/EBP) beta (AID 2282927). Conditions: HepG2 Attagene cis-factorial transcription factor reporter; actives raise or lower the signal. The procedure: ATG_CIS is a cell-based, multiplexed-readout assay that uses HepG2, a human liver cell line, with measurements taken at 24 hours after chemical dosing in a 24-well plate.ATG_C_EBP_CIS is one of 52 assay component(s) measured or calculated from the ATG_CIS assay. It is designed to make measurements of mRNA induction, a form of inducible reporter, as detected with fluorescence intensity signals by Reverse transcription polymerase chain reaction (RT-PCR) and Capillary electrophoresis technology.Data from the assay component ATG_C_EBP_CIS was analyzed into 1 assay endpoint. This assay endpoint, ATG_C_EBP_CIS, was analyzed with bidirectional fitting relative to DMSO as the negative control and baseline of activity. Using a type of inducible reporter, measures of mRNA for gain or loss-of-signal activity can be used to understand the reporter gene at the transcription factor-level as they relate to the gene CEBPB. Furthermore, this assay endpoint can be referred to as a primary readout, because this assay has produced multiple assay endpoints where this one serves a reporter gene function. To generalize the intended target to other relatable targets, this assay endpoint is annotated to the dna binding intended target family, where the subfamily is basic leucine zipper.
CCAAT/enhancer-binding protein beta (Homo sapiens), sequence (P17676 whole entry, looked up): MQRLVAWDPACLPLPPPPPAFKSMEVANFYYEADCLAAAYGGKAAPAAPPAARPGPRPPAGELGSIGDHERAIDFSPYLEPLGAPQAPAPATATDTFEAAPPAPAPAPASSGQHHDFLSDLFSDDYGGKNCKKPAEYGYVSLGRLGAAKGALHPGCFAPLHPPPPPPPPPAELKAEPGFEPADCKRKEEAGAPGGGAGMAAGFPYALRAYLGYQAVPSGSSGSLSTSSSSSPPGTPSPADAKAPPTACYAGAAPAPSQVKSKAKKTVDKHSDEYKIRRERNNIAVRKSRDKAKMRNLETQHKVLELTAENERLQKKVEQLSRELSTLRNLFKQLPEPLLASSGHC
Human liver HepG2 cells are transiently transfected with multiple reporter transcription units (MRTUs) in 6-well plates using FuGene 6 reagent (Roche; 3 ml FuGene/1 mg DNA). The MRTU constructs are regulated by a cis-regulating element (promoter). […] A major difference between the CIS and TRANS system is that in CIS activities of endogenous TFs are measured, whereas the TRANS assay evaluates changes in activities of exogenous, chimeric NR-Gal4 proteins. […] At the end of 24 hour incubation, total RNA was isolated using TriZol reagent (Invitrogen). The isolated RNA is then reverse-transcribed using oligo(dT) primer and Mo-MLV reverse transcriptase (Invitrogen) with DNAse I (Ambion) treatment for 30 min. The one-tenth of the produced cDNA was amplified by PCR using Taq DNA polymerase (Invitrogen) and two reporter sequence-specific primers. The PCR products were fluorescently labeled by primer extension with 6-arboxyfluorescein (6-FAM) 5'-labeled reporter sequence-specific primer (2 min at 95 C, 20 s at 68 C and 10 min at 72 C) and these products were digested with 5U of HpaI (New England Biolabs) for 2h at 37 C. The fragments were purified using Qiaquick PCR columns (Qiagen), analyzed on an ABI 3130xL genetic analyzer (Applied Biosystems) with peak positions identified by using a set of X-rhodamine (ROX)-labeled MapMarker1000 molecular weight standards (BioVentures). The raw capillary electrophoresis data was processed using Attagraph software (Attagene).
For the compound `CC(C)c1c(C(=O)Nc2ccccc2)c(-c2ccccc2)c(-c2ccc(F)cc2)n1CC[C@@H](O)C[C@@H](O)CC(=O)O`, the result was inactive. For the compound `O=C(Nc1ccc(Cl)c(Cl)c1)c1cc(Cl)cc(Cl)c1O`, the outcome was inactive. Consider `Cc1ccc(C(=O)c2ccccc2)cc1`, for which the result was inactive.

On to `CCCCN(C)C`, for which the outcome was inactive. Turning to `CC(C)[C@@H]1CC[C@@H](C)C[C@H]1O`, the outcome was inactive. On to `O=S(=O)(O)C(F)(F)C(F)(F)C(F)(F)C(F)(F)C(F)(F)C(F)(F)C(F)(F)C(F)(F)C(F)(F)C(F)(F)F`, for which the result was inactive.

For the compound `Cc1cc(=O)oc2cc(O)ccc12`, the result was inactive. As usually defined, the AC50 is the concentration at which the activity in the assay is half-maximal. For `O=C(CC(=O)C(F)(F)C(F)(F)C(F)(F)F)c1cccs1`, the outcome was inactive and the AC50 was 66 µM (active). Consider `Oc1c(Cl)ccc(Cl)c1Cl`, for which the result was inactive. Still for that read-out and setting: to `CC1=CC(=O)c2ccccc2C1=O` belongs “inactive”; to `Oc1cc2ccccc2cc1O`, “inactive”.

Consider `COc1cc([N+](=O)[O-])ccc1N`, for which the outcome was inactive.

On to `C/C=C/C(=O)C1=C(C)CCCC1(C)C`, for which the outcome was inactive.

Consider `CCN(CC)CC`, for which the outcome was inactive. Still for that read-out and setting: to `O=C(F)C(F)(F)C(F)(F)C(F)(F)C(=O)F` belongs “inactive”. `CCCCc1ccc2ccccc2c1S(=O)(=O)O`: the result was inactive. `C[C@]12CC[C@@H]3c4ccc(O)cc4CC[C@H]3[C@@H]1CC[C@@H]2OC(=O)CCC1CCCC1`: the concentration at half-maximal activity (AC50) was 137 µM (active). On the same count and under the same terms, to `CCCCCCCCCCCCCCCCCC[N+](C)(C)Cc1ccccc1` belongs 75.8 µM (active). For `OCC1CCC(CO)CC1` (stereo not given), the result was inactive. On the same count and under the same terms, to `COc1cc(OC)nc(NC(=O)NS(=O)(=O)Nc2ccccc2C(=O)N(C)C)n1` belongs “inactive”; to `CCc1cccc(CC)c1NC(=O)C(=O)O`, “inactive”; to `CC1CNCC(C)O1` (stereo not given), “inactive”. Still for that read-out and setting: next, `CC(=O)Nc1ccc(S(N)(=O)=O)cc1`: “inactive”. As for `OCCN1CN(CCO)CN(CCO)C1`, the result was inactive. On the same count and under the same terms, next, `O=C(O)C(=O)O`: “inactive”. Turning to `CCCCCCCCCCCC[N+](C)(C)CCCCCCCCCCCC`, the AC50 is 16.4 µM (active). `O=C1OC(=O)C(F)(F)C1(F)F`: the result was inactive. Regarding `c1cc2cccc3c4cccc5cccc(c(c1)c23)c54`, the outcome was inactive. For the compound `O=C(O)CN(CCCN(CC(=O)O)CC(=O)O)CC(=O)O`, the result was inactive. The same measure, in the same setting: to `NC(C(F)(F)F)C(F)(F)F` belongs “inactive”; to `Cc1ccc(N=Nc2c(O)ccc3ccccc23)c(C)c1`, “inactive”; to `C=CC(=O)OCCC(F)(F)C(F)(F)C(F)(F)C(F)(F)C(F)(F)C(F)(F)F`, “inactive”. Still for that read-out and setting: to `C=CC(F)(F)C(F)(F)C(F)(F)C(F)(F)F` belongs “inactive”. The same measure, in the same setting: to `OCC(CO)(CBr)CBr` belongs “inactive”. Turning to `NC(=NCCCCCCN=C(N)/N=C(\N)Nc1ccc(Cl)cc1)/N=C(\N)Nc1ccc(Cl)cc1`, the AC50 was 24.6 µM (active) and the result was inactive. As for `COC(=O)C(F)(F)C(F)(F)C(F)(F)F`, the outcome was inactive. On to `CCOC=C(C(=O)OCC)C(=O)OCC`, for which the result was inactive.

Consider `NCCN`, for which the result was inactive.
